Source: PubChem BioAssay AID1903 (Southern Research Specialized Biocontainment Screening …, 2009)
The campaign covered roughly 310,000 compounds. About 1,200 (0.39%) were called active. The rule behind the calls is not given here. A selection follows. Potency and affinity values are given separately.

Target: Large T antigen (Simian virus 40) (UniProt P03070)
Assay: SV40 large T antigen inhibitors, biochemical (AID 1903)
Settings: SV40 large T antigen ATPase/helicase inhibition assay; at 20 µM; hits give high values

Large T antigen (Simian virus 40), sequence (P03070 whole entry, looked up): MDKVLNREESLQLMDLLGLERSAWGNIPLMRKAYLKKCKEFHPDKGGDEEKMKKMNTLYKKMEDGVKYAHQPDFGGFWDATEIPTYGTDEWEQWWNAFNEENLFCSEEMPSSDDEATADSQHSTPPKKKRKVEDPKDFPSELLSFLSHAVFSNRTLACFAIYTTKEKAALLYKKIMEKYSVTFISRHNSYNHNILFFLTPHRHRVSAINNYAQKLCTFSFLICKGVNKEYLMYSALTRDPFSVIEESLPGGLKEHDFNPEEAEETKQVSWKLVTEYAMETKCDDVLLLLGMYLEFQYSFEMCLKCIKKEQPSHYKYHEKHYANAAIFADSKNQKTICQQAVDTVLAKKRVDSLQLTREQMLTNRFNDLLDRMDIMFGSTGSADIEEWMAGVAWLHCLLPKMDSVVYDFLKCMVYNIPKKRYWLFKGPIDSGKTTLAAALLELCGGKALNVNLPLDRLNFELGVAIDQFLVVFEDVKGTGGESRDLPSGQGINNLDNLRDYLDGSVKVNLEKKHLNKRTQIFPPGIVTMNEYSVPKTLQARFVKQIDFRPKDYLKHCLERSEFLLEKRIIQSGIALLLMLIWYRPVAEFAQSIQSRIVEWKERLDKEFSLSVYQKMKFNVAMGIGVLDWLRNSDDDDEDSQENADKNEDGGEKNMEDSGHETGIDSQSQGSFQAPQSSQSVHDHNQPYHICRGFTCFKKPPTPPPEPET

inhibition, inactive:
CC(=O)OCCCCCCCCCCC[N+]1(C)CCCCC1 27.6%
COC(=O)CCCCCCCCCC[N+]1(C)CCCCC1 -2.24%
COc1cc([N+](=O)[O-])ccc1NC(=O)Nc1cnccn1 13.4%
Cc1[nH]n(-c2ccccc2)c(=O)c1C=Nc1ccc2[nH]c(=O)[nH]c2c1 19.5%
Nc1ccc(CCS(N)(=O)=O)cc1 2.24%
CCc1ccc(S(=O)(=O)NCC(O)COc2ccc(OC)cc2)cc1 (stereo not drawn) 1.57%
O=C(Oc1coc(CSc2ncccn2)cc1=O)c1ccccc1[N+](=O)[O-] 18.4%
Cc1ccc2c3c(c(SCC(=O)Nc4nccs4)nc2c1)CCCC3 -1.03%
Cn1c(-c2ccccc2[N+](=O)[O-])[n+](C)c2ccccc21 11.2%
Cc1cc(/C=C2\C(=N)N3N=C(CC(=O)N4CCOCC4)SC3=NC2=O)c(C)n1-c1ccccc1 11.9%
CCOC(=O)C1CC2CC(C1)CN(C(=O)C1CCCCC1)C2 (stereo not drawn) 1.74%
O=[N+]([O-])c1ccccc1N=Nc1ccc(O)cc1 16.2%
C/C(=N\Nc1ccc([N+](=O)[O-])cc1)c1ccc(O)cc1 23.8%
[O-]/C(=C(\C(=S)NCc1ccco1)[n+]1ccccc1)c1ccccc1Br 20.6%
CS(=O)(=O)c1ccc(Cl)c(NC(=O)CCNC(=O)c2ccco2)c1 1.63%
CC(C)c1nnc(NC(=O)CCC(=O)N2CCC(Cc3ccccc3)CC2)s1 16.2%
CC(C)CN1C(=O)c2ccc(C(=O)Nc3ccccn3)cc2C1=O 3.11%
C=CCN1CC(c2nc3ccccc3n2CCOc2ccccc2)CC1=O (stereo not drawn) -0.56%
CN(CC(=O)Nc1ccc(N2CCOCC2)cc1)CC(=O)Nc1ccc(N2CCOCC2)cc1 21.6%
CN(C)/N=C/c1ccc(N2CCOCC2)cc1 16.2%
CN(C)C(CNc1ccc(S(C)(=O)=O)cc1[N+](=O)[O-])Cc1ccccc1 (stereo not drawn) -5.33%
CCOC(=O)/C(C#N)=C/Nc1ccccc1NS(=O)(=O)c1ccc(C)c(C)c1 9.42%
CNC(=S)Nc1cc2oc3ccccc3c2cc1OC 18.4%
COc1cc2c(cc1NC(=S)Nc1cccc3ccccc13)oc1ccccc12 29.9%
CN(C)/C=C(\C#N)C(N)=C(C#N)C#N -3.37%
N#CC(=Cc1ccc(O)cc1)C(N)=C(C#N)C#N 8.06%
O=C(N/N=C/C1CC=CCC1)c1cc(Br)ccc1O (stereo not drawn) 1.73%
CC(=O)O[C@@H]1[C@H]2[C@@H](C[C@@H](C)[C@@H]3C=CC(=O)[C@@]13C)OC(=O)[C@@H]2C 11.5%
C=C1C(=O)O[C@@H]2C[C@@H](C)[C@@H]3C=CC(=O)[C@@]3(C)[C@@H](OC(C)=O)[C@H]12 35.6%
CCOc1cc(/C=C(\C#N)C(N)=O)ccc1OCc1c(C)no[n+]1[O-] 10.9%
COc1ccccc1Oc1ccc(NC(=O)c2ccc(Cl)cc2)cc1 6.92%
CS(=O)(=O)c1ccc(N)cc1 -0.19%
CS(=O)(=O)c1ccc2nc(N)sc2c1 0.3%
CC(C)OC(=O)NC(Nc1ccccc1C(=O)O)(C(F)(F)F)C(F)(F)F 6.18%
Cc1ccc(C(=O)N[C@H](C(=O)Nc2sccc2C(N)=O)C(C)C)cc1 -5.98%
COc1ccc(OCc2nn3c(-c4cccc(OC)c4)nnc3s2)cc1 8.77%
O=C1/C(=C/c2cccnc2)SC(=S)N1Nc1ccccc1 29.5%
O=C(O)c1ccc(/C=C2\SC(=S)N(Nc3ccccc3)C2=O)cc1 32.2%
CC(/C=N/NC(=O)c1sc(N)nc1C)=C\c1ccccc1 17.8%
O=[N+]([O-])c1ccccc1-c1ccc(/C=N/n2cnnc2)o1 14.3%
Cc1cc(C(=O)O)ccc1-c1ccc(/C=C2\NC(=O)N(Cc3ccc(F)cc3)C2=O)o1 37.5%
NS(=O)(=O)c1ccc(-c2ccc(/C=C3\C(=O)Nc4cc(Cl)ccc43)o2)cc1 -8.34%
CC1=C(C#N)C(=O)NC(=O)/C1=C\c1ccc(-c2ccc(C)cc2[N+](=O)[O-])o1 33.3%
CC1=C(C#N)C(=O)NC(=O)/C1=C\c1ccc(-c2cc(C)c(C)cc2[N+](=O)[O-])o1 17.5%
Cc1ccc(-c2ccc(/C=C3/NC(=O)NC3=O)o2)cc1[N+](=O)[O-] 28.5%
O=C(COc1cccc(NC(=O)c2ccccc2)c1)c1ccccc1 5.06%
CCN(C(=O)CN1CCOCC1)c1c(N)n(Cc2ccccc2)c(=O)[nH]c1=O 7.23%
Cc1ccc(S(=O)(=O)NCCNC(=O)CN2CCCC2)cc1 0.78%
CC1(C)CC(=O)N(CC(=O)N2CCN(c3ncccn3)CC2)c2ccccc2S1(=O)=O -1.17%
O=C(NNc1c(Cl)cccc1Cl)c1c(F)cccc1Cl 9.15%
COC(=O)[C@@]12CCCN1[C@H](c1ccc(-c3ccc(F)cc3)cc1)[C@H]1C(=O)N(C)C(=O)[C@H]12 5.03%
Cc1ccc(S(=O)(=O)NC(=O)N(CCC#N)Cc2ccccc2)cc1 10.3%
CC(C)(C)/C(O)=C/c1nc2ccccc2oc1=O 29.2%
Cc1ccc(/C(O)=C/c2nc3cc(C)ccc3oc2=O)cc1 14.5%
COc1ccc(-c2nc(NC(=O)CSCCO)sc2C)cc1 22.1%
O=S1(=O)N=C(SCCO)c2ccccc21 -3.68%
O=C1C(O)=C(O)C(=O)c2ccccc21 5.58%
CCOc1ccc(NC(=S)N(CCN2CCOCC2)Cc2ccc3c(c2)CCCN3CC)cc1 18.7%
CCCc1cc(-c2[nH]ncc2-c2ccc(C(=O)OCC)o2)c(O)cc1O 18.2%
CCOC(=O)c1[nH]nc(-c2c(O)cc(C)cc2O)c1-c1csc(C)n1 6.85%
CCOC(=O)c1oc2cc(O)c(CC)cc2c(=O)c1-c1cscn1 7.73%
CCCc1cc2c(=O)c(-c3cscn3)c(C(=O)OCC)oc2cc1O 2.58%
CN(C)/C=C/C(=O)c1ccc(S(=O)c2ccccc2)cc1 (stereo not drawn) 12.1%
Cc1cc(/C=C2\NC(=S)NC2=O)c(C)n1-c1cccnc1 4.58%
Cc1cc(/C=N\O)c(C)n1-c1ccncc1 7.77%
Cc1cc(/C=C2/NC(=O)NC2=O)c(C)n1-c1ccncc1 6.66%
Cc1cc(/C=C2/NC(=S)NC2=O)c(C)n1-c1cccnc1 5.09%
COc1ccc2c(c1)CC/C(=C\c1ccc(OC)c(Cn3nc(C)cc3C)c1)C2=O 10.2%
CCCc1nc(-c2ccccc2)c(-c2ccc(OC)c(OC)c2)c(=O)[nH]1 3.66%
O=C(CSc1nnc(CNC(=O)c2cccs2)o1)NC1CCCC1 0.7%
Cc1ccc(C(=O)Cn2nnc(-c3ccccc3)n2)cc1 0.94%
O=C(CCS(=O)(=O)c1cccs1)Nc1ccc(C(=O)NC2CCN(Cc3ccccc3)CC2)cc1 16.1%
O=C(CSCc1c(Cl)cccc1Cl)Nc1ccccc1C(=O)N1CCOCC1 6.94%
CCOC(=O)c1sc(N)c(C(=O)Nc2ccccc2OC)c1C 25.6%
Cc1ccccc1-n1nnnc1SCC(=O)Nc1ccc(S(=O)(=O)N2CCCC2)cc1 -7.07%
COc1ccc2nc(-c3ccc(N)cc3)[nH]c2c1 25.1%
Nc1ccc(-c2nc3ccc([N+](=O)[O-])cc3[nH]2)cc1 1.62%
CC1CCN(C(=O)COC(=O)CSc2ccc(C(N)=O)cc2[N+](=O)[O-])CC1 18.6%
O=C1CCCN1CCNC(=S)Nc1ccccc1 1.29%
O=C1CCCN1CCCNC(=S)Nc1ccccc1 14.1%
COCCOC(=O)C1=C(C)NC(=O)NC1c1ccco1 (stereo not drawn) 13%
Cc1ccc(NC(=O)C(=O)C2C(=O)Nc3ccccc32)cc1 (stereo not drawn) 6.13%
O=C(Nc1ccc(F)cc1)C(=O)C1C(=O)Nc2ccccc21 (stereo not drawn) 16.2%
COc1ccc(CC(=O)NCC(=O)N/N=C/c2sccc2C)cc1 26.5%
O=S(=O)(c1ccc(NC(=S)N/N=C/c2ccc(N3CCOCC3)cc2)cc1)N1CCOCC1 22.6%
N#Cc1ccc(/C=N/NC(=S)Nc2ccc(S(=O)(=O)N3CCOCC3)cc2)cc1 15.2%
Cc1ccc(S(=O)(=O)N2CCN(CC(=O)N/N=C\c3ccncc3)CC2)cc1 22%
Cc1ccc(S(=O)(=O)N2CCN(CC(=O)N/N=C\c3ccc(Cl)c([N+](=O)[O-])c3)CC2)cc1 19.6%
CCCCN(C(=O)NC(=O)Nc1ccccc1C)S(C)(=O)=O 12%
COc1ccc(N2C(=O)CSC2c2cccc(F)c2)cc1 (stereo not drawn) 9.83%
CC1CC(C)(C)NC(=S)N1CCCC(=O)N1CCN(c2ccc(F)cc2)CC1 (stereo not drawn) 7.98%
CCOc1cc2c(cc1OCC)C(c1ccccc1OC)OC(=O)C2 (stereo not drawn) 2.26%
COc1ccc(/C=N/Nc2nc3ccccc3o2)cc1O 28.6%
C(=N\Nc1nc2ccccc2[nH]1)/c1ccccc1 24.9%
Cc1ccc(/C=N/Nc2nc3ccccc3[nH]2)s1 18.3%
COc1ccc(/C=N/Nc2nc3ccccc3[nH]2)cc1OC 26.4%
COc1cc(/C=N\Nc2nc3ccccc3[nH]2)cc(OC)c1OC 22.4%
COc1cc(/C=N\Nc2nc3ccccc3o2)cc(OC)c1OC 12.1%
